The campaign covered roughly 5,500 compounds. About 2,000 (36%) were called active. About 18% were inconclusive and are not listed. No stated cut-off is given here; in the data, active means normalized growth mostly below about 0.91 (no sharp cut-off); inconclusive means no clear call, values can overlap the other calls; inactive means mostly above about 0.92. Some of the results follow.
Assay: chemical genetic growth profiling, strain panel (AID 1159580);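 further: tested at 20 µM; growth read once vehicle control cultures reached saturation at 30 °C; 1 = growth at the plate median or of vehicle wells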
Details: growth OD
[1] = S. cerevisiae deletion strains, locus YAL013W, strain DEP1, stronger effect = lower value
[2] = S. cerevisiae deletion strains, locus YBR229C, strain ROT2, stronger effect = lower value
[3] = S. cerevisiae deletion strains, locus YDL101C, strain DUN1, stronger effect = lower value
[4] = S. cerevisiae deletion strains, locus YDL134C, strain PPH21, stronger effect = lower value
[5] = S. cerevisiae deletion strains, locus YDR150W, strain NUM1, stronger effect = lower value
[6] = S. cerevisiae deletion strains, locus YEL061C, strain CIN8, stronger effect = lower value
[7] = S. cerevisiae deletion strains, locus YGR078C, strain PAC10, stronger effect = lower value
[8] = S. cerevisiae deletion strains, locus YHR030C, strain SLT2, stronger effect = lower value
[9] = S. cerevisiae deletion strains, locus YJR043C, strain POL32, stronger effect = lower value
[10] = S. cerevisiae deletion strains, locus YJR075W, strain HOC1, stronger effect = lower value
[11] = S. cerevisiae deletion strains, locus YKL190W, strain CNB1, stronger effect = lower value
[12] = S. cerevisiae deletion strains, locus YLR039C, strain RIC1, stronger effect = lower value
[13] = S. cerevisiae deletion strains, locus YLR058C, strain SHM2 (second series), stronger effect = lower value
[14] = S. cerevisiae deletion strains, locus YLR085C, strain ARP6, stronger effect = lower value
[15] = S. cerevisiae deletion strains, locus YLR262C, strain YPT6, stronger effect = lower value
[16] = S. cerevisiae deletion strains, locus YML094W, strain GIM5, stronger effect = lower value
[17] = S. cerevisiae deletion strains, locus YMR219W, strain ESC1, stronger effect = lower value
[18] = S. cerevisiae deletion strains, locus YMR263W, strain SAP30, stronger effect = lower value
[19] = S. cerevisiae deletion strains, locus YMR307W, strain GAS1, stronger effect = lower value
[20] = S. cerevisiae deletion strains, locus YNL128W, strain TEP1, stronger effect = lower value
[21] = S. cerevisiae deletion strains, locus YNL153C, strain GIM3, stronger effect = lower value
[22] = S. cerevisiae deletion strains, locus YNL298W, strain CLA4 (second series), stronger effect = lower value
[23] = S. cerevisiae deletion strains, locus YNL322C, strain KRE1, stronger effect = lower value
[24] = S. cerevisiae deletion strains, locus YNR030W, strain Alg12, stronger effect = lower value
[25] = S. cerevisiae deletion strains, locus YOL006C, strain TOP1, stronger effect = lower value
[26] = S. cerevisiae deletion strains, locus YPL055C, strain LGE1, stronger effect = lower value
[27] = S. cerevisiae deletion strains, locus YPL241C, strain CIN2, stronger effect = lower value
[28] = S. cerevisiae deletion strains, locus YPR135W, strain CTF4, stronger effect = lower value

Measured: normalized growth

CC(=O)CC(=O)Nc1ccccc1Cl
inactive: [1] 1 | [2] 0.997 | [3] 0.979 | [4] 0.998 | [5] 0.97 | [6] 1.02 | [7] 0.993 | [8] 0.966 | S. cerevisiae deletion strains, locus YJL187C, strain SWE1, stronger effect = lower value 0.995 | [9] 0.982 | [10] 1.03 | [11] 1.01 | [12] 0.993 | [13] 1.01 | [14] 0.967 | [15] 1.02 | [16] 1.02 | [17] 0.993 | [18] 0.999 | [19] 0.947 | [20] 0.987 | [21] 1.02 | [22] 1 | [23] 0.992 | [24] 1 | [25] 1.01 | [26] 1 | [27] 0.978 | [28] 0.925 | S. cerevisiae strains, strain wild type, stronger effect = lower value 0.971

CN1CCc2cccc(Cl)c2CC1
inactive: [1] 0.986 | S. cerevisiae deletion strains, locus YAL040C, strain CLN3, stronger effect = lower value 1 | S. cerevisiae deletion strains, locus YCL061C, strain MRC1 (second series), stronger effect = lower value 1.01 | S. cerevisiae deletion strains, locus YDR363W, strain ESC2, stronger effect = lower value 1 | S. cerevisiae deletion strains, locus YER002W, strain NOP16, stronger effect = lower value 1 | [10] 0.993 | [19] 1.01 | S. cerevisiae deletion strains, locus YNL175C, strain NOP13, stronger effect = lower value 1.01 | S. cerevisiae deletion strains, locus YNL197C, strain WHI3, stronger effect = lower value 1.01 | S. cerevisiae deletion strains, locus YNL224C, strain SQS1, stronger effect = lower value 1 | [23] 1 | S. cerevisiae deletion strains, locus YOR083W, strain WHI5 (second series), stronger effect = lower value 1.01 | [26] 0.998

Cc1cccc2c1N(C(=S)Nc1ccccc1Cl)CCC2
active: [2] 0.821 | S. cerevisiae deletion strains, locus YCL061C, strain MRC1, stronger effect = lower value 0.898 | [4] 0.911 | [6] 0.845 | [7] 0.907 | [8] 0.331 | S. cerevisiae deletion strains, locus YHR087W, strain rtc3, stronger effect = lower value 0.787 | [10] 0.876 | [11] 0.648 | [12] 0.439 | [14] 0.602 | [15] 0.406 | [16] 0.712 | [17] 0.851 | [19] 0.219 | [21] 0.913 | [22] 0.582 | [25] 0.508 | [28] 0.273
inactive: [1] 0.966 | [3] 0.972 | [5] 1.01 | S. cerevisiae deletion strains, locus YGR229C, strain SMI1, stronger effect = lower value 0.997 | [9] 0.997 | [13] 0.95 | [18] 0.915 | [20] 0.914 | [23] 0.989 | [24] 0.906 | [26] 0.93 | [27] 0.859

Reference: PubChem BioAssay AID1159580 (chemical genetic matrix, 2015)
